# High-throughput results as filed in PubChem.
# Anthrax LF prot: Bacillus anthracis LF protease inhibitors, primary screen, biochemical, multiplex microsphere, MLPCN library | Lethal factor (Bacillus anthracis), P15917 | multiplex microsphere protease cleavage assay | inhibition, % at 10 µM | 360,000 compounds, 0.12% hits; note: plate controls were buffer without enzyme for full effect and enzyme alone for no effect
# MazF activator: activators of E. coli MazEF toxin-antitoxin RNase, primary screen, biochemical, fluorescence, uHTS; FAM/BHQ RNA-DNA oligo cleavage fluorescence, 5 h; activation, % at 20 µM; 350,000 compounds, 0.32% hits; in the data active = activation above about 50%
# Target sequence (P0AE70 whole entry, looked up): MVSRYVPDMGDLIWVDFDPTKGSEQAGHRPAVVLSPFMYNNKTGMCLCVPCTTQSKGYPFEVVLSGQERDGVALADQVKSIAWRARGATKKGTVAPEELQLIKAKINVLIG
# BoNT-F LC inh: BoNT/F light chain protease inhibitors, primary screen, biochemical, flow cytometry, MLPCN library; Multiplex microsphere protease cleavage assay; AID 588497, 2011; inhibition, % at 10 µM; Botulinum neurotoxin type F light chain protease (Clostridium botulinum); 360,000 compounds, 0.22% hits; in the data active = inhibition above about 35%, passing the limit was not always enough; inconclusive = no clear call, values can overlap the other calls; note: plate controls were buffer without enzyme for full effect and enzyme alone for no effect
# BoNT-A LC inh2: BoNT/A light chain protease inhibitors, primary screen, biochemical, flow cytometry, MLPCN library; Botulinum neurotoxin type A light chain protease (Clostridium botulinum A str. ATCC 3502); multiplex microsphere protease substrate cleavage; inhibition, % at 10 µM; 360,000 compounds, 0.17% hits; note: plate controls were buffer without enzyme for full effect and enzyme alone for no effect
# Bead autofluor: flagged as autofluorescent in microsphere protease counterscreen; 360,000 compounds, 3.1% hits; AID 624483; compound autofluorescence counterscreen, microsphere flow cytometry; stronger effect = higher value; fluorescence intensity (concentration not given with the values); in the data active = fluorescence intensity above about 16000; inconclusive = no clear call, values can overlap the other calls
# * = called active by the depositor; ? = inconclusive; / = no result given. A selection: hits, their analogues and other compounds. The true share with any hit is near 3.7%. Cut-off read from the data, not from the text of the source, unless noted: active = inhibition above about 30%; inconclusive = no clear call, values can overlap the other calls; inactive = below that.
SMILES,Anthrax LF prot,MazF activator,BoNT-F LC inh,BoNT-A LC inh2,Bead autofluor
Cc1nc2ncnn2c(N2CCC(C(=O)NC3CCCC3)CC2)c1Cc1ccccc1,-1.0,-8.4,0.6,0.5,11151
O=C(Cn1nc(-c2cccc(Cl)c2)ccc1=O)Nc1cccnc1,-8.5,-0.6,-1.7,?,23773*
CC[C@]12c3[nH]c4cc(-c5ccco5)ccc4c3CCN1C(=O)[C@@H](CC(=O)NCC13CC4CC(CC(C4)C1)C3)C[C@@H]2C(=O)N1CCN(C(=O)c2ccco2)CC1,-2.5,-4.6,-1.1,-0.4,3072
COc1ccc(-c2nn(-c3ccccc3)cc2/C=C2/SC(=S)N(CCC(=O)O)C2=O)cc1,5.0,-22.4,-10.3,-3.1,2874
Cc1c(NC(=O)CSc2nnc(-c3ccccc3F)o2)c(=O)n(-c2ccccc2)n1C,-1.5,-10.6,8.2,-0.3,4065
O=C(c1ccc([N+](=O)[O-])cc1)N(Cc1ccc(Cl)cc1Cl)N1C(=O)CCCC1=O,-5.6,-3.4,4.8,2.2,22479*
CCc1ccc(NC(=O)c2cc(-c3ccco3)on2)cc1,-0.6,-19.0,-3.2,-2.4,24283*
CC(C)OCCCn1c(=N)c(C(N)=S)cc2c(=O)n3ccccc3nc21,-51.6,13.9,-56.4,34.8*,5395
O=C(NCc1ccc2c(c1)OCO2)c1ccccc1Cl,-6.3,3.5,-3.4,-1.0,6446
CCOC(=O)[C@]12CCCC=C1N(Cc1cccc3ccccc13)C(=O)[C@H](CC(=O)NCCc1ccccc1OC)C2,-0.9,/,-2.3,-0.1,4140
COc1ccccc1CNC(=O)CCn1c(=O)[nH]c2ccsc2c1=O,-0.3,1.5,-7.5,?,21437*
Cc1ccc(C)c(NC(=S)NNC(=O)c2csc(C(C)C)c2)c1,0.8,2.3,-2.6,0.9,22879*
CCOC(=O)N1CCC(Nc2c(Nc3ccc(F)cc3)c(=O)c2=O)CC1,1.4,-1.2,-6.0,0.8,3871
COc1ccccc1N1CCN(C(c2cccs2)C(C)NS(=O)(=O)c2ccccc2)CC1 (configuration not stated),-1.6,0.4,-9.6,-0.7,4879
CCOC(=O)NC(=O)c1cn(N(C)c2ncc(C(F)(F)F)cc2Cl)c(=O)[nH]c1=O,-23.0,2.1,-66.7,-17.3,21416*
CC(NNC(=S)N1CCCCCC1)c1ccc2ccccc2n1 (configuration not stated),-3.7,/,-38.8,3.9,3859
CC(C)CCn1c(CN2CCN(Cc3ccccc3)CC2)nc2c1c(=O)n(C)c(=O)n2C,2.9,0.4,-1.2,?,20587*
NC(=O)CSc1nnc(-c2ccc(S(=O)(=O)N3CCOCC3)cc2)n1CC1CCCO1 (configuration not stated),-5.9,-3.0,2.6,0.6,22288*
CCN1C(=O)C(CC(=O)N2CCN(C(c3ccccc3)c3ccccc3)CC2)N(CC)C1=O (configuration not stated),-2.3,0.6,0.3,-1.3,16806*
Cc1ccc(C)n1-n1c(C)nc2scc(-c3ccccc3)c2c1=O,-3.1,1.9,-1.7,-1.6,21049*
CCSc1nc2c(sc3ccccc32)c(=O)n1C(C)C,-0.1,10.1,0.0,0.8,23016*
O=C(Nc1cc(C(F)(F)F)cc(C(F)(F)F)c1)c1ccc(Cn2cc(C(F)(F)F)ccc2=O)cc1,0.2,3.9,-3.0,?,20069*
CCn1c(SCC(=O)Nc2cc(C)on2)nnc1-c1ccc(S(=O)(=O)N2CCCC2)cc1,-0.4,-3.2,-0.8,?,20376*
Cn1cnnc1SCC(=O)Nc1ccc2nc(SCc3ccccc3Cl)sc2c1,-6.0,7.9,-14.5,?,25037*
CSCCC(N=Cc1c(O)n(-c2ccc(Br)cc2)c(=O)[nH]c1=O)C(=O)OC(C)(C)C (configuration not stated),1.2,2.4,3.7,?,21352*
SMILES,Anthrax LF prot,MazF activator,BoNT-F LC inh,BoNT-A LC inh2,Bead autofluor
O=C1Nc2ccccc2Oc2cc([N+](=O)[O-])cc(Oc3ccccc3)c21,3.7,53.2*,-1.9,3.7,4500
CN(CC(=O)Nc1ccc(C#N)cc1)Cc1ccc(Cl)cc1,-1.8,-0.9,-4.4,-1.5,4961
O=C(Nc1cccc(Cl)c1)c1ccc2c(c1)SC1=NS(=O)(=O)CCN12,-1.4,135.9*,-2.8,-0.4,2461
CCOC(=O)c1ccc2c(c1)N(CC(=O)N1CCCCC1)C(=O)C(C)(C)O2,3.2,0.9,1.5,-0.1,4771
CCCCN(C(=O)c1ccccc1Br)C(c1ccc(OC)cc1)c1nc2ccccc2[nH]1 (configuration not stated),-6.2,/,-4.2,0.3,5521
COCCNC(=O)C1(C)CCCN(C(=O)c2cc(C)on2)C1 (configuration not stated),0.7,/,4.4,-0.3,3369
COc1cc(C(=O)N2CCCCC2c2cc(C(=O)NC(C)C)no2)cc(OC)c1C (configuration not stated),1.7,/,-1.1,-0.2,3776
COc1cc(NC(=O)c2ccccc2)c(OC)cc1NC(=O)Cc1ccc(Br)cc1,1.2,54.6*,?,-2.4,4083
Cc1ccc(-c2nn(CC(=O)NCC3CCCO3)c(=O)c3ccccc23)cc1 (configuration not stated),-3.0,-4.6,-8.9,-3.4,23922*
CCNC(=O)CC1C(=O)N(c2ccccc2)C(=O)N1CCc1ccc(OC)c(OC)c1 (configuration not stated),0.3,-9.7,2.0,?,22965*
O=c1[nH]c2ccc(Cl)cc2c(-c2ccccc2)c1N1CCN(CCO)CC1,-0.9,2.6,0.6,?,20528*
COc1cccc(CNc2ccccn2)c1O,-10.3,7.3,?,-2.4,4522
CC1CCN(c2ccc(NC(=S)NC(=O)c3ccco3)cc2)CC1,-2.2,2.3,2.1,-0.2,3138
CCN(CC(=O)Nc1ccc(NC(C)=O)cc1)C(=O)/C=C/c1ccc(C)o1,-0.9,2.5,-14.1,-1.7,4177
COc1ccc(C(=O)CSc2n[nH]c(-c3ccco3)n2)cc1,-1.0,4.0,-2.4,-1.1,17016*
C[C@@H]1CCCCO[C@@H](CN(C)C(=O)CCCN(C)C)[C@@H](C)CN([C@H](C)CO)C(=O)c2cc(NC(=O)CCC(F)(F)F)ccc2O1,-1.4,7.4,-6.0,-0.5,4079
O=C(c1ccc2c(c1)OCCO2)C1CCN(S(=O)(=O)c2ccccc2F)CC1,-6.8,0.2,-1.2,?,23887*
Cc1ccc(-c2nnc3c4ccccc4c(C)nn23)cc1S(=O)(=O)N1CCN(C)CC1,-6.2,6.9,1.7,?,20956*
COc1ccc(C(CNC(=O)c2ccc(-c3ccccc3Cl)o2)N2CCCC2)cc1 (configuration not stated),-0.5,-0.3,-11.5,-0.2,5064
CCn1c(=O)cc(OCC(=O)Nc2ccc(C)cn2)c2ccccc21,0.2,0.0,1.7,0.5,19603*
CCN(CC)c1ccc(/C=N/N=C(N)N)c(O)c1,-9.3,32.0,-12.1,1.1,5450
Cc1ccccc1C(=O)NC(=S)N(C)C1CCCCC1,-1.8,3.9,-3.5,-1.5,6224
N#Cc1cc(C#N)c(N2CCN(c3ccccn3)CC2)nc1N,-5.4,22.8,-1.8,-3.0,23218*
Cc1ccccc1NC(=O)C(C)OC(=O)C1CCCO1 (configuration not stated),-6.8,-8.1,-2.6,-0.3,3979
CCC(C)[C@H](NC(=O)Nc1ccc2c(c1)OCCO2)C(=O)O (some centres not stated),-4.9,5.7,-0.7,-0.2,8933
Cc1cc(=O)oc2cc(OCC(=O)NCc3ccncc3)ccc12,-2.4,6.4,-5.5,-0.3,10891
C[C@@H]1CN([C@H](C)CO)C(=O)CCCn2nncc2CO[C@H]1CN(C)C(=O)Cc1ccccc1,-3.7,7.0,0.0,-0.7,3935
